Measurements as given in the supplement of paper PMC10127200.
Structures can show the parent of a compound that is named as a salt.

Legend:
Test in all cases: Euclidean distance of Cell Painting phenotypic profile (signed KS, 77 features) to DMSO centroid (dimensionless distance); 5 or 10 uM (library dependent); higher = stronger phenotypic change vs DMSO (phenoactivity)
Conditions in all cases: 48 h
786-O = system: 786-O
How it was run: (§1)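 Five cancer lines and a healthy fibroblast line received library compounds at 10 or 5 uM (library-dependent, 0.1% DMSO final) for 48 h. Stained cells were imaged confocally at 20X (9 fields/well). Harmony extracted 77 features, each scored as a signed Kolmogorov-Smirnov statistic against same-plate vehicle wells. Profiles were plate-position corrected, correlation-weighted and replicate-averaged at the top dose. Phenoactivity is the Euclidean distance from each profile to the median vehicle profile.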

A549 = system: A549
How it was run: as §1

FB = system: FB
How it was run: as §1

HEPG2 = system: HEPG2
How it was run: as §1

OVCAR4 = system: OVCAR4
How it was run: as §1

Structure (SMILES): CC(CN(C)C)CN1c2ccccc2CCc2ccccc21 (stereo not given) [Trimipramine Maleate]
- Euclidean distance (786-O): 1.08
- Euclidean distance (A549): 1.02
- Euclidean distance (FB): 1.91
- Euclidean distance (HEPG2): 1.2
- Euclidean distance (OVCAR4): 1.57

Structure (SMILES): Nc1ccc(S(=O)(=O)Nc2ccccn2)cc1 [Sulfapyridine]
- Euclidean distance (786-O): 0.73
- Euclidean distance (A549): 1.12
- Euclidean distance (FB): 0.894
- Euclidean distance (HEPG2): 0.884
- Euclidean distance (OVCAR4): 1.27

Structure (SMILES): CC[C@H](C)[C@H](N)C1=N[C@H](C(=O)N[C@@H](CC(C)C)C(=O)N[C@H](CCC(=O)[O-])C(=O)N[C@H](C(=O)N[C@H]2CCCCNC(=O)[C@H](CC(N)=O)NC(=O)[C@@H](CC(=O)[O-])NC(=O)[C@H](Cc3cnc[nH]3)NC(=O)[C@@H](Cc3ccccc3)NC(=O)[C@H]([C@@H](C)CC)NC(=O)[C@@H](CCCN)NC2=O)[C@@H](C)CC)CS1.[Zn+2] [Bacitracin Zinc]
- Euclidean distance (786-O): 0.919
- Euclidean distance (A549): 0.811
- Euclidean distance (FB): 0.932
- Euclidean distance (HEPG2): 1.77
- Euclidean distance (OVCAR4): 1.44

Structure (SMILES): N#C[C@@H]1C[C@@H]2C[C@@H]2N1C(=O)[C@@H](N)C12CC3CC(CC(O)(C3)C1)C2 [Saxagliptin hydrate]
- Euclidean distance (786-O): 0.976
- Euclidean distance (A549): 0.951
- Euclidean distance (FB): 0.817
- Euclidean distance (HEPG2): 0.598
- Euclidean distance (OVCAR4): 1.53

Structure (SMILES): CC1(C)[C@H](C(=O)O)N2C(=O)C[C@H]2S1(=O)=O [Sulbactam sodium]
- Euclidean distance (786-O): 0.743
- Euclidean distance (A549): 0.526
- Euclidean distance (FB): 0.933
- Euclidean distance (HEPG2): 0.675
- Euclidean distance (OVCAR4): 0.666

Structure (SMILES): CN(C)C(=N)NC(=N)N [Metformin HCl]
- Euclidean distance (786-O): 1.61
- Euclidean distance (A549): 0.837
- Euclidean distance (FB): 1.26
- Euclidean distance (HEPG2): 0.474
- Euclidean distance (OVCAR4): 1.78
